“And” between values parts separate entries of the source, which are not always exact repeats. Equal values may be shown once. Compounds without any hit were thinned out: in the full panel of roughly 83,000, 20% have a hit.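 Treatment: one concentration, 48 hours, 96-well format. Scoring: percent growth, with anything below 10 considered active.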 The source made the active and inactive calls.
These molecules were tested on DU-145 prostate (assay: NCI-60 one-dose screen, 48 h (100 = growth as untreated, 0 = no growth, -100 = all killed)). Conditions: 10 µM unless noted.

**Q.** With `O=C(N/N=C/c1ccc(Br)o1)c1[nH]c2ccc(Br)cc2c1-c1ccccc1` as the molecule, how does the growth read?
**A.** -44.6% (active)

**Q.** With `CCCCCCCCc1ccc(C(=O)Nc2ccc(C)c(OP(=O)(O)O)c2)cc1` as the molecule, how does the growth read?
**A.** 101% (inactive)

**Q.** How did the growth turn out when `Cn1cc(-c2cc3nc(-c4cn(C)c5ncc(Br)cc45)cc(N)n3n2)c2cc(F)ccc21` was run?
**A.** 0.863% (active)

**Q.** How did the growth turn out when `O=C1Nc2ccccc2/C1=C/C(=O)c1cc2ccccc2oc1=O` was run?
**A.** 97.3% (inactive)

**Q.** Which growth does the source give for `c1n[nH]cc1-c1nc2ccc3cn[nH]c3c2c2c1CCCC2` here?
**A.** 93% (inactive)

**Q.** For `CN1C(=O)C(O)(CC(=O)c2cc3ccccc3oc2=O)c2ccccc21` (configuration not stated), which growth is on record?
**A.** 137% (inactive)

**Q.** For `O=C(CCl)Nc1ccc(C(=O)/C=C/c2cc3ccccc3nc2Cl)cc1`, which growth is on record?
**A.** -84.1% (active) and 46.7% (inactive)

**Q.** With `Cc1cc(C2(c3cc(C)c(OCC(O)CNc4c(C)n(C)n(-c5ccccc5)c4=O)cc3C(C)C)OC(=O)c3ccccc32)c(C(C)C)cc1OCC(O)CNc1c(C)n(C)n(-c2ccccc2)c1=O` (configuration not stated) as the molecule, how does the growth read?
**A.** 50.7% (inactive)

**Q.** With `Cn1cc(-c2cc(N)n3nc(-c4c[nH]c5ccccc45)cc3n2)c2cc(Br)ccc21` as the molecule, how does the growth read?
**A.** -70% (active)

**Q.** Which growth does the source give for `CCC(=O)c1c2c(c3ccc4c5ccccc5ccc4n13)C(=O)c1ccccc1C2=O` here?
**A.** 20.3% (inactive)

**Q.** How did the growth turn out when `CS(=O)(=O)Nc1cc(-c2ccc3ncnc(Nc4ccc(OCc5cccnc5)c(Cl)c4)c3c2)cnc1Cl` was run?
**A.** 16.5% (inactive)

**Q.** With `Cn1cc(-c2cc(N)n3nc(-c4c[nH]c5ccccc45)cc3n2)c2cc(Cl)ccc21` as the molecule, how does the growth read?
**A.** -62.6% (active)

**Q.** For `COc1ccc(N=Nc2c(N)nn3c(N)c(C#N)c(-c4ccc(C)cc4)nc23)cc1`, which growth is on record?
**A.** 42.2% (inactive)

**Q.** For `COc1ccc(C(=O)/C=C/c2ccc3c(c2)OCCO3)cc1S(N)(=O)=O`, which growth is on record?
**A.** 44.7% (inactive)

**Q.** How did the growth turn out when `CCCCC[C@@H]1C/C=C(\C)[C@@H](O)C(C)(C)C(=O)[C@@H](C)/C=C(\C)[C@@H]2C[C@H](O)C[C@](O)(CC(=O)O1)O2` was run?
**A.** 41.3% (inactive)

**Q.** How did the growth turn out when `CC(C)(C)c1ccc(OCc2nc3ccccc3n2-c2cccc(N)c2)cc1` was run?
**A.** 80.8% (inactive) and 124% (inactive)

**Q.** Which growth does the source give for `O=C1/C(=C/c2cnc(-c3ccccc3)s2)SC(=S)N1Cc1ccc2c(c1)OCO2` here?
**A.** 86% (inactive)

**Q.** `COc1ccc(NC2=C(I)C(=O)C(C)=C(C)C2=O)cc1` was tested. Which growth did it give?
**A.** 86.2% (inactive)

**Q.** Which growth does the source give for `COc1ccc(-c2nnc3c(/C=C/c4ccc(Br)cc4)nc4ccccc4n23)cc1` here?
**A.** 53.6% (inactive)

**Q.** How did the growth turn out when `C[C@H]1[C@@H](CC(=O)N[C@@H](Cc2coc3ccccc23)B(O)O)O[C@@H]2OC3(C)CC[C@H]4[C@H](C)CC[C@@H]1[C@@]24O3` was run?
**A.** 45% (inactive)

**Q.** How did the growth turn out when `O=C(NNC(=S)NC(=O)c1ccccc1)c1ccc(OCc2nc3ccc(Cl)cc3[nH]2)cc1` was run?
**A.** 26.3% (inactive)

**Q.** Which growth does the source give for `CC1=C(C)C(=O)C(NCCN2CCOCC2)=C(Br)C1=O` here?
**A.** -76.9% (active)

**Q.** How did the growth turn out when `N#Cc1ccc(C(=O)NNC(=O)CSc2nc3sc4c(c3c(=O)n2-c2ccc(Cl)cc2)CCCC4)cc1` was run?
**A.** 70.4% (inactive)

**Q.** With `CCCCCCCOc1ccc(S(=O)(=O)Nc2ccc(C)c(F)c2C(=O)O)cc1` as the molecule, how does the growth read?
**A.** 104% (inactive)

These molecules were tested on K-562 leukemia in the same assay as above. Conditions: 10 µM unless noted.

**Q.** How did the growth turn out when `O=C(CSc1nc2ccccc2c(=O)[nH]1)Nc1ccccc1C(=O)O` was run?
**A.** 97.8% (inactive)

**Q.** With `Cn1cc(-c2cc(N)n3nc(-c4c[nH]c5ccccc45)cc3n2)c2ccccc21` as the molecule, how does the growth read?
**A.** 11.4% (inactive)

**Q.** `Cc1cccc(/C=C/c2ccc(NC(=S)NCCCCN(C)C)cc2)c1` was tested. Which growth did it give?
**A.** 3.99% (active)

**Q.** Which growth does the source give for `Cc1ccc(N=Nc2c(N)nn3c(-c4cc5ccccc5oc4=O)ccnc23)cc1` here?
**A.** 40.7% (inactive)

**Q.** With `O=C(Nc1nc2ccccc2s1)Nc1ccccc1Cl` as the molecule, how does the growth read?
**A.** 86.2% (inactive)

**Q.** How did the growth turn out when `COc1ccc(NC(=O)CSc2nnc(-c3ccc(-c4nc5ccc(Cl)cc5[nH]4)cc3)o2)cc1` was run?
**A.** 13.3% (inactive)

**Q.** How did the growth turn out when `O=C1Nc2cc(-c3ccc(NS(=O)(=O)c4ccc(C(F)(F)F)cc4)cc3)ccc2/C1=C/c1ccc[nH]1` was run?
**A.** 11.4% (inactive)

**Q.** `COc1ccc(Nc2nnc(-c3c[nH]c4ccccc34)o2)cc1` was tested. Which growth did it give?
**A.** 68.1% (inactive)

**Q.** With `Cn1cc(-c2cc(N)n3nc(-c4c[nH]c5ccc(F)cc45)cc3n2)c2cccnc21` as the molecule, how does the growth read?
**A.** -32% (active)

**Q.** For `O=C(NN1C(=O)/C(=C/C=C/c2ccc([N+](=O)[O-])o2)SC1=S)c1ccc([N+](=O)[O-])cc1`, which growth is on record?
**A.** 4.2% (active)

**Q.** With `CN1C(=O)/C(=C/c2ccco2)S/C1=N/c1nccs1` as the molecule, how does the growth read?
**A.** 101% (inactive)

**Q.** Which growth does the source give for `N#C/C(=C/c1ccc([N+](=O)[O-])cc1)c1nnc(NC(=O)c2ccc(-n3c(=O)[nH]c4ccccc4c3=O)cc2)s1` here?
**A.** 103% (inactive)

**Q.** For `O=C(CSc1nnc(-c2ccc(-c3nc4ccc(Cl)cc4[nH]3)cc2)o1)Nc1ccccc1`, which growth is on record?
**A.** 12.3% (inactive)

**Q.** Which growth does the source give for `Cc1cccc(NCC(=O)N2CCN(c3ncnc4c3cnn4-c3ccccc3)CC2)c1` here?
**A.** 43.8% (inactive)

**Q.** Which growth does the source give for `O=C(N/N=C/c1ccc(Br)o1)c1[nH]c2ccc(Br)cc2c1-c1ccccc1` here?
**A.** 7.92% (active)

**Q.** With `CCCCCCCCc1ccc(C(=O)Nc2ccc(C)c(OP(=O)(O)O)c2)cc1` as the molecule, how does the growth read?
**A.** 87% (inactive)

**Q.** For `Cn1cc(-c2cc3nc(-c4cn(C)c5ncc(Br)cc45)cc(N)n3n2)c2cc(F)ccc21`, which growth is on record?
**A.** 21.9% (inactive)

**Q.** With `O=C1Nc2ccccc2/C1=C/C(=O)c1cc2ccccc2oc1=O` as the molecule, how does the growth read?
**A.** 14.5% (inactive)

**Q.** With `c1n[nH]cc1-c1nc2ccc3cn[nH]c3c2c2c1CCCC2` as the molecule, how does the growth read?
**A.** 101% (inactive)

**Q.** With `CN1C(=O)C(O)(CC(=O)c2cc3ccccc3oc2=O)c2ccccc21` (configuration not stated) as the molecule, how does the growth read?
**A.** 72.7% (inactive)

**Q.** For `O=C(CCl)Nc1ccc(C(=O)/C=C/c2cc3ccccc3nc2Cl)cc1`, which growth is on record?
**A.** -59.7% (active) and 28.6% (inactive)

**Q.** With `Cc1cc(C2(c3cc(C)c(OCC(O)CNc4c(C)n(C)n(-c5ccccc5)c4=O)cc3C(C)C)OC(=O)c3ccccc32)c(C(C)C)cc1OCC(O)CNc1c(C)n(C)n(-c2ccccc2)c1=O` (configuration not stated) as the molecule, how does the growth read?
**A.** 4.53% (active)

**Q.** `Cn1cc(-c2cc(N)n3nc(-c4c[nH]c5ccccc45)cc3n2)c2cc(Br)ccc21` was tested. Which growth did it give?
**A.** 7.7% (active)

**Q.** For `CCC(=O)c1c2c(c3ccc4c5ccccc5ccc4n13)C(=O)c1ccccc1C2=O`, which growth is on record?
**A.** 96.7% (inactive)

**Q.** With `CS(=O)(=O)Nc1cc(-c2ccc3ncnc(Nc4ccc(OCc5cccnc5)c(Cl)c4)c3c2)cnc1Cl` as the molecule, how does the growth read?
**A.** 9.57% (active)

**Q.** How did the growth turn out when `Cn1cc(-c2cc(N)n3nc(-c4c[nH]c5ccccc45)cc3n2)c2cc(Cl)ccc21` was run?
**A.** 7.97% (active)

**Q.** With `COc1ccc(N=Nc2c(N)nn3c(N)c(C#N)c(-c4ccc(C)cc4)nc23)cc1` as the molecule, how does the growth read?
**A.** 36.1% (inactive)

**Q.** Which growth does the source give for `COc1ccc(C(=O)/C=C/c2ccc3c(c2)OCCO3)cc1S(N)(=O)=O` here?
**A.** 16.7% (inactive)

**Q.** With `CCCCC[C@@H]1C/C=C(\C)[C@@H](O)C(C)(C)C(=O)[C@@H](C)/C=C(\C)[C@@H]2C[C@H](O)C[C@](O)(CC(=O)O1)O2` as the molecule, how does the growth read?
**A.** 13.6% (inactive)

**Q.** For `CC(C)(C)c1ccc(OCc2nc3ccccc3n2-c2cccc(N)c2)cc1`, which growth is on record?
**A.** 33.3% (inactive) and 101% (inactive)

**Q.** With `O=C1/C(=C/c2cnc(-c3ccccc3)s2)SC(=S)N1Cc1ccc2c(c1)OCO2` as the molecule, how does the growth read?
**A.** 42.1% (inactive)

**Q.** Which growth does the source give for `COc1ccc(NC2=C(I)C(=O)C(C)=C(C)C2=O)cc1` here?
**A.** 1.44% (active)

**Q.** `COc1ccc(-c2nnc3c(/C=C/c4ccc(Br)cc4)nc4ccccc4n23)cc1` was tested. Which growth did it give?
**A.** 10.6% (inactive)

**Q.** `C[C@H]1[C@@H](CC(=O)N[C@@H](Cc2coc3ccccc23)B(O)O)O[C@@H]2OC3(C)CC[C@H]4[C@H](C)CC[C@@H]1[C@@]24O3` was tested. Which growth did it give?
**A.** 14.8% (inactive)

**Q.** `O=C(NNC(=S)NC(=O)c1ccccc1)c1ccc(OCc2nc3ccc(Cl)cc3[nH]2)cc1` was tested. Which growth did it give?
**A.** 4.64% (active)

**Q.** How did the growth turn out when `CC1=C(C)C(=O)C(NCCN2CCOCC2)=C(Br)C1=O` was run?
**A.** 0.994% (active)

**Q.** With `N#Cc1ccc(C(=O)NNC(=O)CSc2nc3sc4c(c3c(=O)n2-c2ccc(Cl)cc2)CCCC4)cc1` as the molecule, how does the growth read?
**A.** 63.4% (inactive)

**Q.** For `CCCCCCCOc1ccc(S(=O)(=O)Nc2ccc(C)c(F)c2C(=O)O)cc1`, which growth is on record?
**A.** 88.4% (inactive)

Reference: PubChem BioAssay (NCI)
